From PubChem BioAssay AID1508600 (Functional Genomics Laboratory (NCATS/FGL), 2020)
Hit rate of the full screen: of about 53,000 sequences, about 3,700 (7%) were called active. This excerpt belongs to a sample that is enriched for actives. Values without a mark were called inactive.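 How the source made its calls: active means gene knockdowns whose robust z-score for IL-1 alpha signal is at least 2 or at most -2, so actives lie on both sides; inactive means the rest.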

Test: Components of the Cytosolic LPS Sensing Pathway: Gene Identification via Genome-wide siRNA Screen;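 further: robust z of the log signal after scaling to non-targeting control siRNA wells of the plate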
Details: RAW264.7 macrophages, IL-1a HTRF, actives lie on both sides, screened at 100 nM (by protocol), cells primed 5 h with Pam3CSK4 first
How it was run: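 Using IL-1a HTRF as read-out, the screen measured release from RAW264.7 cells after 48h siRNA knockdown (100 nM), 5 h Pam3CSK4 priming and 24 h cytosolic LipidA. Values were expressed relative to negative-control wells as robust z-scores.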

Sequence	z-score
CCAGUCCUACUUAGCAAAGTT against Lrrc75a	-1.48
GGCUGUGUGAGUCUGCUCATT against Ankrd55	-0.0408
GGUCUUCAGCACCUUUGAATT against Ccl2	-0.903
GCCAGGAUACUAAGUGUUUTT against Jpt2	1.05
GGAUGAUGAAUUCACACACTT against Calr	3.18 (active)
GGAUCAGAGAAGGAAAAAATT against Hspa12a	-1.98
GCCAUCGUCUACCUAUGACTT against Olfr358	-1.85
GGAUUCAAACUGGUUUUCATT against Ptcd3	1.8
CGUAUAUCCGGUCAGAAGATT against Cnot4	0.634
GGCUUUUUAGGAAACUAUATT against Olfr361	2.12 (active)
CCUCGAUAGGUUAGUGACATT against Fdxacb1	-0.731
GGCUCCUAGCUGUUUCAGUTT against Hormad1	-1.62
GCAUGAGUAUUCCAAGGAGTT against Arhgef7	-2.36 (active)
CCAACAAUGAUUAAUCAGCTT against Meis1	-1.38
GGCCCAAGGAUCAAUUUAUTT against Zup1	0.914
CCUGAAGCCUCAAUACACATT against Ugt1a1	0.967
GGACUAGCGGACAUGGAUCTT against Ndc80	1.02
GGCACUUUGUGGCAAAUCUTT against Pcdhb1	0.742
GCAGUGUCUAGGACAGUCATT against Pdcd5	0.0243
GGCUAACACUUAAAUUAGCTT against Atoh8	0.00248
GGUCACUGUAAAAUGAACCTT against Odf2	1.48
GGAGAUUGGCAUAGAGAAGTT against Myo5b	0.437
GGCACAUUCAACAACAUUUTT against Zfp592	1.61

Sequence	z-score
CCGUUUACGGCCACUAACUTT against Phkg2	3.68 (active)
GGACUGGUUCUUCAGAUCCTT against Depp1	3.31 (active)
GGAUGUUAAAGCAAGUGUATT against Olfr1153	0.169
GCCAAUUUGAAUGGGAUGUTT against Magohb	-2.25 (active)
GGAAUACAGAUUUUUCAGATT against Frmd6	-1.15
GGAGCUGGUGUUGAGUGAGTT against Slfnl1	-1.81
GCUGAUUAACCCUCAGUAUTT against Gpc6	-0.531
GGAAAAGGUCAUUAUCAUUTT against Hsf3	-2.11 (active)
GGUACUACACCUUUGAUGATT against Fibp	-0.497
GGAUCGAAUCAGGAAUGAATT against Nphs1	1.39
GGAUUUGAGCGAUAUGAGCTT against Tex12	-3.29 (active)
GCAGCUUGAGUUCUCGAAUTT against BC049715	0.971
GGCAUCUCUGAGUUACAUUTT against Snu13	0.695
GGUGACUCUGAUUCUCAUATT against Slc22a13	-0.176
GGAAAUUGCUCAAAAAAGGTT against Asb3	0.725
GGAAGUCAAGAAAGUGGCCTT against H1f0	-0.294
GGACAAGACUCUCAGUUCATT against Atpaf1	0.77
GGUGUGUGGCCAGAAAGUUTT against Sfi1	-2.83 (active)
GUGGCGAUAUCCAGAGAUGTT against Vmn1r18	0.261
GGACCACAACACAAAUCUGTT against Fasl	1.49
GCAGAGUCACCUUACUAACTT against Fam122b	-0.0407
GGCUAAAGAGUCCUCGGUGTT against Serpina5	0.594
CCAUGUGCGACCUGAUAAUTT against Cmtm7	0.155

Sequence	z-score
GGAGGAAAGACGAAUCAACTT against Clcn7	1.44
GGGAAGAAGAGAUUCUGAUTT against Cep250	-1.53
GGAGACACUGAAUGUGACATT against Ttyh1	-2.03 (active)
CGAUCGAAAUCAAGUCGAUTT against Septin9	0.415
CCGGGUCAUUAUCUAUCAATT against Puf60	-0.383
GGCCGACUUGAUCAAUAACTT against Hsp90aa1	-0.164
GGAUUGGAUAUUGAGAAGGTT against Rexo2	-1.72
GGGUCACGGGAACUCAAAATT against Mlf1	-0.608
CCGUCCGAUGAAAAACAGGTT against Prm1	-0.128
GGCUUUUUCCACAUGUGCCTT against Olfr514	-2.29 (active)
GGUUCACAGAUGAUACCUUTT against Rab18	4.59 (active)
GGCUUUCCUUACCAUAUAUTT against Trim7	-0.675
GGACUAGUGUGAAAAAGGATT against Nsd1	-2.87 (active)
GAUGCUAGUGAACCUCAUGTT against Olfr1020	-0.765
CCCAUUACGCAAAUUGUUCTT against Rin3	-2.31 (active)
GGAAAAGCAGACUUGCACCTT against Npm2	0.228
GCCAUGCUAAUCAAGACGGTT against Gtf2ird2	-0.99
GGAGAACACCAAAAAGGGCTT against Uncx	-1.26
GCGGGUGAAAUACACCAAGTT against Trim28	-2.2 (active)
CCAACAUCUCUGUAUACUGTT against Olfr8	0.178
GGAGGUAAAGGAAAACUCUTT against Fmo1	0.27
GCAUACCAUCUUAUUUUGGTT against Sptlc1	0.159
GGCUUGAUUGCAUCUUUAUTT against Ebpl	-0.765
